# Experimental data published in PubChem BioAssay (NCATS).
# Where “and” joins values, the source holds several entries; their conditions need not be identical. Equal entries are not always repeated. Inconclusive results are not listed. Where a call stands in place of a potency, no number is given. Calls of active or inactive are those of the source. Unless noted, calls follow the shape of the dose curve; as a rule, active = well fitted curve in the direction sought with a large enough effect; inconclusive = small, poorly fitted or top-dose-only effect, or another doubt; inactive = no such curve, though single readings can be large; an effect the other way counts as inactive or inconclusive.
# Experiments:
# [1] = A High-Content qHTS Against Drug Library for the Identification of Small Molecules that Inhibit DYT1 Early Onset Primary Dystonia-Associated Cell Pathology (AID 1645839; calls by dose curve; also: series mostly up to about 46 µM)
# How it was run: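 Flp-In T-REx 293 cells with tetracycline-inducible EGFP-delE hTOR1A (WT EGFP-hTOR1A as reference), 800 cells/well; compound added with tetracycline, 48 h at 37 C. Fixed, permeabilized cells imaged; %pathology (punctate TorsinA) primary, cell count counterscreen.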
# [2] = molecular target: Cytochrome P450 2C9 (Homo sapiens) (UniProt P11712); assay: Cytochrome P450 family 2 subfamily C member 9 (CYP2C9) small molecule antagonists: luciferase biochemical (cell-free) qHTS assay (AID 1645842; active = well fitted curve in the direction sought with a large enough effect in the repeat runs; an effect the other way counts as inactive or inconclusive; also: nearly all actives have a fitted effect of over 55% in size; also: potency is read from the fitted curve at half-maximal effect)
# Chain of Cytochrome P450 2C9 (Homo sapiens) (P11712 whole entry, looked up): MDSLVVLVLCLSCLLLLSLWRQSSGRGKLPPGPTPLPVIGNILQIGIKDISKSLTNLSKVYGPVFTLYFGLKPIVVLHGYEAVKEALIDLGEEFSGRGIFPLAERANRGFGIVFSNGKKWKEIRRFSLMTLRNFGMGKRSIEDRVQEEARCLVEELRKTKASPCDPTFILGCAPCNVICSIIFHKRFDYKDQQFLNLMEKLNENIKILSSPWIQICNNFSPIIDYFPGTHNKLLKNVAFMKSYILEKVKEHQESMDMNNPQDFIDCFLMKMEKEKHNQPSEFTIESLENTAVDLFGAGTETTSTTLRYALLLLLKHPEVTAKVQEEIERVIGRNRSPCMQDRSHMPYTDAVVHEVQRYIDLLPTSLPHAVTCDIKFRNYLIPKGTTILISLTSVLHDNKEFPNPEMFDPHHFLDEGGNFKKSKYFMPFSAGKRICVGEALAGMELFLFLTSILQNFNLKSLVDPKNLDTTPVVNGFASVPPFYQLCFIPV
# How it was run: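 Luminescence, after 20 min with luciferin detection reagent, reflected CYP2C9 turnover during a 1 h NADPH-driven reaction at 37C. Enzyme-substrate mix contained 0.4% bovine serum albumin and was preincubated with compound 10 min at room temperature.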
# [3] = Primary qHTS for inhibitors of nuclear receptor binding SET domain protein 2 (NSD2) in an isogenic RCH-ACV NSD2 p.E1099K mutant (9B) (AID 1645876); also: nearly all actives have a fitted effect of over 70% in size; also: potency is read from the fitted curve at half-maximal effect
# [4] = molecular target: N-terminal Xaa-Pro-Lys N-methyltransferase 1 (Homo sapiens) (UniProt Q9BV86); assay: Confirmatory qHTS for Inhibitors of N-terminal methyltransferase 1 (NTMT1): MTaseGlo Assay (AID 1645874); conditions: NTMT1 enzyme, MTase-Glo SAH luminescence; also: potency is read from the fitted curve at half-maximal effect; nearly all actives have a fitted effect of over 65% in size
# Chain of N-terminal Xaa-Pro-Lys N-methyltransferase 1 (Homo sapiens) (Q9BV86 whole entry, looked up): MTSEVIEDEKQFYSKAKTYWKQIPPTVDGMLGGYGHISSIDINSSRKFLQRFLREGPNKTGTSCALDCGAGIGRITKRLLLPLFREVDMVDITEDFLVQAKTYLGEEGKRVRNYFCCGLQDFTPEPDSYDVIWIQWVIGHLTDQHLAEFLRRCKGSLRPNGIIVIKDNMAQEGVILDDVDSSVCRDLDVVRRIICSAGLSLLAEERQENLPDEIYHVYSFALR
# How it was run: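 Luminescent MTase-Glo read-out of SAH. 125 nM NTMT1, 100 uM SAM, 1 uM SPKRIA substrate, 30 min RT reaction after 15 min compound preincubation. Normalized to no-enzyme and DMSO controls; Hill fit.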
# Papain (Carica papaya) = Papain (Carica papaya) (UniProt P00784); assay: Primary qHTS assay for inhibitors of the protease papain (AID 1645873);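 also: papain turnover of Z-FR-AMC read as the AMC fluorescence gain over 10 min; series mostly up to about 50 µM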
# Chain of Papain (Carica papaya) (P00784 whole entry, looked up): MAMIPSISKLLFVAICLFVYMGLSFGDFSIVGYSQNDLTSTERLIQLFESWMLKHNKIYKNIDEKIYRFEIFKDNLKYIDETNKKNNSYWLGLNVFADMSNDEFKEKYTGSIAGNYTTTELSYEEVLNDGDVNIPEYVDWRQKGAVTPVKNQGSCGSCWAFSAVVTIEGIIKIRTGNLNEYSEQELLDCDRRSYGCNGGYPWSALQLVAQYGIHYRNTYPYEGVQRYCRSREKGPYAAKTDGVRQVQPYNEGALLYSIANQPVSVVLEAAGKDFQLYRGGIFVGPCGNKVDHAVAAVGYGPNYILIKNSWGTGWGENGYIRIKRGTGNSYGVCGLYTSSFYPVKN
# [5] = molecular target: Cytochrome P450 2D6 (Homo sapiens) (UniProt P10635); assay: Cytochrome P450 family 2 subfamily D member 6 (CYP2D6) small molecule antagonists: luciferase biochemical (cell-free) qHTS assay (AID 1645840; active = well fitted curve in the direction sought with a large enough effect in the repeat runs; an effect the other way counts as inactive or inconclusive; also: nearly all actives have a fitted effect of over 55% in size; also: potency is read from the fitted curve at half-maximal effect)
# Chain of Cytochrome P450 2D6 (Homo sapiens) (P10635 whole entry, looked up): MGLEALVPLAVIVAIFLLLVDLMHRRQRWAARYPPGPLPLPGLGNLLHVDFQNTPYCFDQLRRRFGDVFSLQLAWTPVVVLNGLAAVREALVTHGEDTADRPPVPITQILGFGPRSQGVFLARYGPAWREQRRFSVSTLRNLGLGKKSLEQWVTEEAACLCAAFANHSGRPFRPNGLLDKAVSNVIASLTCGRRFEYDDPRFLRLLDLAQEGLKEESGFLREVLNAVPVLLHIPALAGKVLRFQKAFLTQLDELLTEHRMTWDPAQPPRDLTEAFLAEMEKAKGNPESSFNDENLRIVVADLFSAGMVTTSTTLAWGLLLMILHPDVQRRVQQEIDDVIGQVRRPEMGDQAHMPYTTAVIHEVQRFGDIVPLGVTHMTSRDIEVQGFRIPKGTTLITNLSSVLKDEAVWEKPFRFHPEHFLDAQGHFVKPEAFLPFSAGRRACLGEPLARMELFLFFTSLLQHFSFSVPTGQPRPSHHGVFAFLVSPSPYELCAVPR
# How it was run: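 P450-Glo luminescent screen: recombinant CYP2D6 enzyme–proluciferin substrate mix preincubated with compound 10 min at room temperature, then NADPH regeneration added for 1 h at room temperature. Detection reagent added for 20 min; luciferin light read as relative luminescence units.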
compound,measurement,setting,value
CN1CCOC(c2ccccc2)c2ccccc2C1 (configuration not stated),Potency,[1],inactive
same,Potency,[2],inactive
same,Potency,[3],inactive
CC(C)(O)c1ccccc1CC[C@@H](SCC1(CC(=O)O)CC1)c1cccc(/C=C/c2ccc3ccc(Cl)cc3n2)c1,Potency,[1],inactive
same,Potency,[2],inactive
same,Potency,[3],inactive
O=C(O)[C@H](O)c1ccccc1,Potency,[1],inactive
same,Potency,[2],inactive
same,Potency,[3],inactive
CCN(CC)CCNC(=O)c1c(C)[nH]c(/C=C2\C(=O)Nc3ccc(F)cc32)c1C,Potency,[2],inactive
same,Potency,[4],30.8 µM (active)
same,Potency,[3],3.76 µM (active) and 3.32 µM (active)
CC(=O)Oc1c(C)c(C)c2c(c1C)CC[C@@](C)(CCC[C@H](C)CCC[C@H](C)CCCC(C)C)O2,Potency,[1],inactive
same,Potency,[2],inactive
same,Potency,[3],inactive
COC(=O)C1=C(C)NC(C)=C(C(=O)OC)C1c1ccccc1[N+](=O)[O-],Potency,[1],inactive
same,Potency,Papain (Carica papaya),inactive
CSc1ccc2c(c1)C(N1CCN(C)CC1)Cc1ccccc1S2 (configuration not stated),Potency,[5],0.55 µM (active)
same,Potency,Papain (Carica papaya),inactive
same,Potency,[3],23.7 µM (active)
CC(C)c1c(C(=O)Nc2ccccc2)c(-c2ccccc2)c(-c2ccc(F)cc2)n1CC[C@@H](O)C[C@@H](O)CC(=O)O,Potency,[1],inactive
same,Potency,Papain (Carica papaya),inactive
NCC(=O)CCC(=O)O,Potency,[1],inactive
same,Potency,[2],inactive
same,Potency,[3],inactive
O=Cc1ccccc1C=O,Potency,[1],inactive
same,Potency,[2],inactive
same,Potency,[3],inactive
O=C(O)COc1nn(Cc2ccccc2)c2ccccc12,Potency,[1],inactive
same,Potency,[5],inactive
same,Potency,[3],inactive
CCCCN(CCCC)CC(O)c1cc(Cl)cc2c1-c1ccc(Cl)cc1/C2=C/c1ccc(Cl)cc1 (configuration not stated),Potency,[5],0.347 µM (active)
same,Potency,[2],21.9 µM (active)
same,Potency,Papain (Carica papaya),inactive
same,Potency,[3],15 µM (active)
CC(CN(C)C)CN1c2ccccc2CCc2ccccc21 (configuration not stated),Potency,[5],2.88 µM (active)
same,Potency,[2],inactive
same,Potency,Papain (Carica papaya),inactive
CN1[C@@H]2CC[C@H]1CC(OC(=O)C(O)c1ccccc1)C2 (some centres not stated),Potency,[1],inactive
same,Potency,[2],inactive
same,Potency,[3],inactive
N[C@@H](CSCCCO)C(=O)O,Potency,[1],inactive
same,Potency,[2],inactive
same,Potency,[3],inactive
CCC(=O)Nc1ccc(O)cc1,Potency,[1],inactive
same,Potency,[2],inactive
same,Potency,[3],inactive
CC1(C)CO[C@@H](CC(=O)O)CN1,Potency,[1],inactive
same,Potency,[2],inactive
same,Potency,[3],inactive
CCCCCCCCCCCCOS(=O)(=O)O,Potency,[1],inactive
same,Potency,[3],inactive
